KDM5B inh: inhibitors of human KDM5B histone demethylase. Q9UGL1. KDM5B demethylase, FDH-coupled NADH fluorescence (FDH is formaldehyde dehydrogenase). Potency, µM (titrated, usually from 57.7 µM), most hits filed as inhibitors. actives 2.6% (n = 220,000); also: potency is read from the fitted curve at half-maximal effect; 0% is about no effect; nearly all actives have a fitted effect of over 70% in size
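Measured: NADH fluorescence change, 30 min, RT. System: KDM5BΔAP 200 nM final, H3K4me3 peptide, α-KG, Fe(II), ascorbate, NAD⁺ plus FDH, pH 7.5 HEPES. Compounds: titrated, 10 min pre-incubation with enzyme.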
SNCA expr inh: reduces expression of the alpha-synuclein gene; HEK-293 SNCA-luciferase knock-in, luminescence, 24 h; Potency, µM (top dose mostly 57.2 µM), for inactives: at the top dose activity change, negative = inhibition, hits mostly inhibitors; actives 0.17% (n = 140,000);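 also: potency is read from the fitted curve at half-maximal effect; plate controls were DMSO cells for no effect and cell-free wells for full effect; nearly all actives have a fitted effect of over 45% in size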
SNCA viab count: reduces viability of HEK-293 SNCA reporter cells. actives 0.12% (n = 150,000). Potency, µM (doses to about 57.1 µM), for the others: at the top dose activity change, negative = cytotoxicity, usual class: cytotoxic. HEK-293-SNCA-luc viability, GF-AFC fluorescence, 24 h;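 also: potency is read from the fitted curve at half-maximal effect; 0% = DMSO-treated cells and -100% = medium-only wells without cells; nearly all actives have a fitted effect of over 30% in size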
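Cytotoxicity counterscreen: after 24 h compound treatment of genome-edited SNCA-luciferase HEK-293 cells, live-cell protease substrate GF-AFC read by fluorescence after 30 min; activity scaled between DMSO (0%) and medium-only (-100%), curves Hill-fitted.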
IP6K1 inhibitor: inhibitors of human IP6K1; Q92551; IP6K1 kinase, ADP-Glo luminescence, 2 h; active compounds read low; activity change, % (series mostly up to about 58 µM); actives 0.81% (n = 140,000); AID 1645851; in the data active = activity change below about -25%; also: % is scaled to controls: 0 for no effect and ±100 for the full control effect
Target sequence (Q92551 whole entry, looked up): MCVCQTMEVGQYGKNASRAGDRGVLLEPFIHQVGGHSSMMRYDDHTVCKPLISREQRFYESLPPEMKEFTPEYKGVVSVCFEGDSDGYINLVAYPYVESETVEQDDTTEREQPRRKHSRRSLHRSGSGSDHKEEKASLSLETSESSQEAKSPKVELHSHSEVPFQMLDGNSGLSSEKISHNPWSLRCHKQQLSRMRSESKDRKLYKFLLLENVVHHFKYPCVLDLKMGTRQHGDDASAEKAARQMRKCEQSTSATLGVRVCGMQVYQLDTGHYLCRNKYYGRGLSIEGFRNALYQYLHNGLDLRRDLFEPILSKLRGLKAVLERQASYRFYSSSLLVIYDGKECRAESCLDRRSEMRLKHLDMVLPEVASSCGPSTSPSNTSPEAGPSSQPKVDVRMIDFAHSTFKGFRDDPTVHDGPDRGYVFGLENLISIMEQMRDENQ
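ADP-Glo luminescence measures ADP made by human IP6K1 during a 2 h RT reaction with ATP/IP6 (mix at 1.3 mM/130 uM); top library doses 57.5 and 19.1 uM final.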
* = called active by the depositor; i = inactive; ? = inconclusive; nt = no result given; ! = a repeat was not active; [ ] = another dose, or the depositor's remark. An excerpt weighted towards active compounds, which were near 3% of everything screened. Unless noted, calls follow the shape of the dose curve; as a rule, active = well fitted curve in the direction sought with a large enough effect; inconclusive = small, poorly fitted or top-dose-only effect, or another doubt; inactive = no such curve, though single readings can be large; an effect the other way counts as inactive or inconclusive.

SMILES	KDM5B inh	SNCA expr inh	SNCA viab count	IP6K1 inhibitor
O=C1CCN(CC(O)Cc2ccccc2)c2ccc(F)cc2CN1Cc1ccccc1 (stereo unspecified)	nt	nt	nt	1
CC(C)NC(=O)N[C@H]1CCN2C(=O)c3cc(-c4ccc5c(c4)OCO5)ccc3NC(=O)[C@@H]2C1	32µM*	7%	1%	10
COc1cccc(NC(=O)c2cc(-c3ccccc3C(F)(F)F)nc3c2cnn3C)c1	nt	nt	nt	25
COC(=O)c1c(NC(C)=O)c2cc(NC(C)CC(C)(C)O)cnc2n1CCC(C)C (stereo unspecified)	20µM*	13%	?	0
O=C(NCC(F)F)c1nc2sccn2c1Br	i	36%[87.6 µM]	-6%[87.6 µM]	5
CN1[C@@H](CCC(=O)N2CCN(c3ccccn3)CC2)CNC(=O)[C@@H]2[C@H]1CCN2Cc1cccs1	28µM*	-5%	-7%	11
CCCN1CCN(C(=O)c2ccc3c(c2)n(CC)c(=O)c2ccnn23)CC1	?	13%	-3%	27
CN(C)C(=O)c1cc(Br)cn2ccnc12	35µM*	17%[87.6 µM]	3%[87.6 µM]	-6
CC1CCN(c2oc(-c3cccs3)nc2S(=O)(=O)c2ccccc2)CC1	?	-2%	-14%	-23
c1cnc2[nH]cc(-c3nc4ccncc4[nH]3)c2c1	35µM*!	16%[87.6 µM]	-4%[87.6 µM]	5
COc1ccc2[nH]c(C(=O)N3CCCCCNC(=O)[C@@H]4CCC[C@@H]43)cc2c1	28µM*	-28%	-2%	0
Cc1ccc(-c2cn3c(n2)CO[C@@H](CNC(=O)c2ccccc2)C3)cc1	32µM*	41%[87.6 µM]	-5%[87.6 µM]	15
O=[S+]([O-])(NC1CCCN(c2ccnc3ccnn23)C1)c1cccs1 (stereo unspecified)	nt	13%[87.6 µM]	9%[87.6 µM]	13
COc1ccccc1C(=O)N[C@@H]1CN(c2ccccn2)C[C@H]1CN(C)C	28µM*	16%	-3%	-4
CCNC(=O)NCC1Cn2cccc2CN1C (stereo unspecified)	22µM*	-20%	2%	-2
COc1nc2nc(CCc3ccccc3)n(C)c2cc1-c1cccc(NC(C)=O)c1	35µM*	-27%[87.6 µM]	?	5
O=C(c1ccccc1F)N1C[C@@H](CO)[C@H](c2nc(C3CC3)no2)C1	i	-13%	-12%	-9
Cc1noc(-c2cccc(F)c2)c1C(=O)NCCc1cccc(Cl)c1	i	-20%	13%	-3
Cc1ccccc1-c1[nH]nc2ncc(-c3cccc(O)c3)nc12	?	-12%[87.6 µM]	-18%[87.6 µM]	4
CNC(=O)c1cc2cc(-c3c(C)noc3C)nc(-c3ccccc3C)c2o1	35µM*	54%[87.6 µM]	-13%[87.6 µM]	5
CC1(C(=O)NCCN2CCOCC2)CCc2cnc(NCc3ccccc3)nc21 (stereo unspecified)	?	-11%[87.6 µM]	7%[87.6 µM]	-4
O=C(c1cnccn1)N1CCC([C@@H]2CNC[C@H]2CO)CC1	14µM*	?	-6%[12.5 µM]	-2
O=C(Cc1c[nH]c2ncc(-c3ccccc3)cc12)N1CC[S+](=O)([O-])CC1	35µM*	15%[87.6 µM]	0%[87.6 µM]	-13
COc1ccccc1-c1ccc(C(=O)N2CCC(NC(=O)NC(C)C)CC2)cc1	nt	2%	-8%[12.5 µM]	-11
COC(=O)c1ccc([C@H]2Nc3ccc(S(=O)(=O)Nc4ccc(C)cc4)cc3[C@H]3C=CC[C@H]32)cc1	?	-19%	-3%	-12
SMILES	KDM5B inh	SNCA expr inh	SNCA viab count	IP6K1 inhibitor
Cn1c2c(c3ccccc31)CC=C1C[C@@H](O)CC[C@@]12C	nt	nt	nt	-12
COc1ccc([S+](=O)([O-])c2nnn3c2nc(N2CCC(F)CC2)c2ccccc23)cc1	79µM*	-2%	-3%	10
COCCN(C)C(=O)c1ccc2c(c1)NC(C)(COc1ccc3[nH]ccc3c1)CO2 (stereo unspecified)	i	37%[87.6 µM]	-2%[87.6 µM]	-11
FC(F)(F)c1cccc(Nc2nc3nonc3nc2Nc2ccc(Cl)cc2)c1	i	11µM*	?	4
O=C(O)Cn1ccc2cc(OCc3cccc(-c4ccc(F)c(Cl)c4)c3)cnc21	40µM*	10%[87.6 µM]	3%[87.6 µM]	-11
COc1ccc(-c2ccc3nnc(CNC(=O)c4ccc(F)c(Cl)c4)n3n2)cc1	28µM*	-3%	13%	-1
O=C(Nc1ccc(Cl)nc1)c1ccc2ccnn2c1	32µM*	50%[87.6 µM]	-3%[87.6 µM]	7
CCc1nc2c(c(-c3ccc(O)cc3)n1)CN(Cc1cccn1C)CC2	nt	-13%[87.6 µM]	3%[87.6 µM]	22
COc1ccc(F)cc1-c1ccc(CN2CCCCC2C(=O)NCc2ccc(C(F)(F)F)cc2)cc1 (stereo unspecified)	nt	nt	nt	8
Cn1c(=O)c2c(n3c4ccccc4nc13)NC(=O)CC2c1cccc(F)c1 (stereo unspecified)	?	35%	14%	-3
Cc1ccc([S+](=O)([O-])NC2CCN(c3ccc4nnc(-c5ccccc5)n4n3)CC2)cc1	nt	nt	nt	2
COC(=O)N1CCC(N2C(=O)c3c(c(C)nn3-c3ccccc3)C2C2CC2)C1 (stereo unspecified)	nt	nt	nt	0
Cc1cc(C)cc(NC(=O)c2cc(-c3ccc[nH]3)n[nH]2)c1	i	189%	-13%	22
Cn1ncc2c(C(=O)NCCc3cccc(F)c3)cc(-c3ccccc3C(F)(F)F)nc21	nt	nt	nt	3
COc1cccc(C(=O)NC2CCN(C(=O)c3ccc(-c4ncccc4C#N)cc3)CC2)c1	nt	-12%	-12%[12.5 µM]	5
O=C(N[C@@H]1CCOC[C@H]1OCCO)c1cccc(-c2ccco2)c1	28µM*	-15%	-2%	-4
Cc1cccc(-n2nc(-c3c(C)nc4scc(CC(=O)NCCC(C)C)n4c3=O)cc2C)c1	25µM*	-17%	-6%	9
Cn1ncc2c(C(=O)NC3CCC3)cc(-c3ccc(C(F)(F)F)cc3)nc21	nt	nt	nt	-12
Cc1ccc(-n2nc(C)c([C@@H]3C=C[C@@H](NCc4ccc(N(C)C)cc4)C3)c2C)cc1Cl	40µM*	?	?	14
Cc1cccc(CNC(=O)c2ccc(Cn3c(SCc4cccc(F)c4)nc4cccnc43)cc2)c1	?	-7%	-11%	-53*
Cc1ccc(C#N)c(N2CC[C@@]3(O)CCN(S(=O)(=O)N(C)C)C[C@H]3C2)n1	28µM*	-21%	-17%	0
COc1ccc(Cl)cc1-c1ccc2c(c1)C(=O)N1CCN(C(=O)CC3(CC(=O)O)CCCC3)C[C@H]1C(=O)N2	i	19%	1%	4
COc1cccc(CN2Cc3nc(-c4ccc(F)cc4)ccc3OCC2=O)c1	i	?	-1%[87.6 µM]	-15
COc1ccc(C(=O)Nc2ccc(-c3noc([C@@H]4CCCN4CCCc4ccccc4)n3)cn2)cc1	25µM*	10%	-16%	12
CC(C)NC(=O)c1ccc2nccn2c1	141µM*	17%[87.6 µM]	1%[87.6 µM]	-11
OC[C@@H]1CN(Cc2cccc3[nH]ccc23)C[C@H]1c1ccncc1	25µM*	-28%	-2%	-6
c1cc(-c2noc([C@@H]3CCCN3C3CCC3)n2)cc(N2CCOCC2)n1	35µM*	0%[87.6 µM]	-9%[87.6 µM]	-9

Source: PubChem (National Center for Advancing Translational Sciences (NCATS))
